Measured values published in PubChem BioAssay AID504937 (National Center for Advancing Translational Sciences (NCATS), 2011).
About 20 (0.006%) of roughly 340,000 compounds were called active. The call rests on the fitted dose curve; in most records, active means well fitted inhibition curve with a large enough effect; inconclusive means small, poorly fitted or top-dose-only effect; inactive means no such curve, though single readings can be large or run the other way. What follows is part of a selection rich in actives, with near analogues and random picks from the rest.

Target: Sphingomyelin phosphodiesterase (Homo sapiens) (UniProt P17405)
Test: Inhibitors of Secretory Acid Sphingomyelinase (S-ASM): qHTS
Details: placental ASM, HMU-PC fluorogenic substrate, 60 min; series mostly up to 57.5 µM; activity change, negative = inhibition: at the top concentration
Excerpt: Atherosclerosis is the underlying process for cardiovascular disease and thus is a major contributor to disease burden in the population. […] Thus, selective small molecule inhibitors of S-ASM should block LDL modification and reduce aortic LDL retention and may serve as new agents for the treatment of atherosclerosis. In a collaboration between National Heart, Lung, and Blood Institute and the NCGC a high-throughput amenable screen was developed to identify potent and selective small molecule inhibitors of S-ASM. This enzymatic, fluorescent screen uses an ASM enzyme preparation derived from human placenta and was tested against the NIH Molecular Libraries Small Molecule Repository (MLSMR). NIH Chemical Genomics Center [NCGC] NIH Molecular Libraries Probe Centers Network [MLPCN] MLPCN Grant: MH093173-01 Assay Submitter (PI): Alan Remaley, National Heart, Lung, and Blood Institute and Wei Zhen, NIH Chemical Genomics Center
Two microliters of ASM enzyme (1:150 dilution from stock) are dispensed in 1536-well plate. 23 nL of compound and control are pinned into assay plate using the Kalypsys pintool. The plates are then incubated for 10 minutes at ambient room temperature. Then, 2 uL of the flurogenic substrate, HMU-PC0, (9 uM final) are added to the plate. An incubation for 60 minutes takes place at 37 masculineC. After that, 4 uL of stop solution is added to raise the pH to 10 to end the kinetic reaction. Plate is read on ViewLux, with detection set at Ex = 386 (10) nm and Em = 447 (10) nm.

Sequence of Sphingomyelin phosphodiesterase (Homo sapiens) (P17405 47-631 limits assumed): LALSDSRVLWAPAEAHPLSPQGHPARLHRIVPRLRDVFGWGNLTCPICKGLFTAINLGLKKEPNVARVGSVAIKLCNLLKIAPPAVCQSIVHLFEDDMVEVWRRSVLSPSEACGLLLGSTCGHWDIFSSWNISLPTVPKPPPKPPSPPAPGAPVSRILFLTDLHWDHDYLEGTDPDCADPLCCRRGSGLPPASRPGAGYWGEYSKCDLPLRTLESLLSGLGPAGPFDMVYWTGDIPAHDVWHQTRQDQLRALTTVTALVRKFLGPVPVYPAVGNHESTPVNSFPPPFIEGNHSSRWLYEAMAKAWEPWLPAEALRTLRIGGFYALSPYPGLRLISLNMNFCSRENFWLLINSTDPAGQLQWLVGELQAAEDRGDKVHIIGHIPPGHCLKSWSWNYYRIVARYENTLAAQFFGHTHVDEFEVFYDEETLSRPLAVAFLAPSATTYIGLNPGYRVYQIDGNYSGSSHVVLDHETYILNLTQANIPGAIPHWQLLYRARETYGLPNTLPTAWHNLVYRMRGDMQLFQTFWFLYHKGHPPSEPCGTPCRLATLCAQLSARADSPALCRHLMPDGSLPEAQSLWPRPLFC

Activity change, negative = inhibition, inactive:
COc1cccc(NC(=O)N2CCC(NC(=O)C(Cc3cccc(C)c3)NC(C)=O)CC2)c1 (centres undefined) 3.08%, COc1ccc(Nc2ncc(C(=O)N3CCN(c4ccccc4OC)CC3)c3ccccc23)cc1 -5.7%, CCCn1c(C)cc(C(=O)COC(=O)c2c(C)nn(-c3ccccc3)c2C)c1C -4.51%, COc1ccc(NC(=O)NN2CCN(C)CC2)c(OC)c1 -3.22%, O=C1COc2c1ccc(O)c2O 3.65%, CC(=O)NNC(=O)c1csc(Cc2c(Cl)sc3ccc(Cl)cc23)n1 -1.54%, CCOC(=O)C(CC)Sc1ncnc2c1nnn2-c1ccc(F)cc1 (centres undefined) 1.72%, O=C(NCc1cccs1)C(=O)NCC1OCCCN1S(=O)(=O)c1ccc(F)cc1 (centres undefined) 3.48%, CC/C(Cc1ccccc1)=N/NC(=O)CCn1nnc2ccccc21 -1.28%, O=[N+]([O-])c1ccc(S(=O)(=O)Nc2cccc(-c3ccc(N4CCCC4)nn3)c2)cc1 -3.91%, COCCn1c(SCC(=O)Nc2nc(C)cs2)nnc1C(C)C 3.44%, COC(=O)C1=C(C)N(C)C(C)=C(C(=O)OC)C1c1cccc(Br)c1 -20.8%, COc1ccccc1NC(=O)CCC(=O)N1CC(C)Oc2ccc(C)cc21 (centres undefined) 4.08%, C=CCC(Nc1ccccc1)c1cccc(OC)c1OC (centres undefined) 0.351%, Cc1cc(C)n(-c2nnc(C)n2NC(=O)c2cccc(Cl)c2)n1 2.43%, CN(c1ccc2nc3ccccc3c(=O)n2n1)C1CCCCC1 2.94%, Cc1ccsc1/C=N/NC(=O)Cc1cc(=O)[nH][nH]1 0.0426%, Cc1[nH]c2ccccc2c1SCC(=O)Nc1nccs1 -2.52%, Cc1cc(C)nc(SC2CCCCC2NS(=O)(=O)c2ccc(Cl)cc2)n1 (centres undefined) -1.81%, COc1ccccc1CCNC(=O)CSc1nnc2ccc(-c3cccnc3)nn12 -1.74%, CS(=O)(=O)N1CCc2cc(C(=O)Nc3ccccc3Br)ccc21 -1.09%, CS(=O)(=O)N1CCN(CC(=O)NC2CCCC2)CC1 -0.357%, COC(=O)C1=C(C(=O)OC)C2(OC1c1ccc(Br)cc1)C(=O)c1ccccc1C2=O (centres undefined) -0.0969%, COc1ccc(C(=O)NC(=S)N2CCNC(=O)C2CC(=O)OC(C)C)cc1 (centres undefined) 2.82%, Nc1ccccc1C(=O)NC1CCCCNC1=O (centres undefined) 13.5%, COc1cccc(C(=O)CC(=O)C(=O)Nc2ccc([N+](=O)[O-])cc2C)c1 -7.33%, Cc1ccc2c(c1)nnc1nnc(SCC(=O)O)n12 2.22%, COc1ccc(CN2CCC(n3nccc3NC(=O)CCCc3ccccc3)CC2)cc1C -0.972%, CCCCCCNCCn1cnc2c(N)ncnc21 3.85%, COc1ccc(CN(CC(=O)NC2CCCC2)C(=O)CCC(=O)Nc2cc(C)on2)cc1 7.46%, O=S(=O)(c1ccccc1)N1CCC(c2ccccc2)CC1 0.311%, CCN(C[C@H]1N[C@@](Cc2ccccc2)(C(=O)OC)[C@H]2C(=O)N(Cc3ccccc3)C(=O)[C@@H]12)C(=O)c1ccc(C)cc1 -2%, Cc1cc(NC(=O)CSc2nc(=O)cc(N)n2-c2ccc(F)cc2)no1 3.93%, Cc1ccc(S(=O)(=O)Nc2ccccc2CNc2c(C)n(C)n(-c3ccccc3)c2=O)cc1 -0.0525%
